Sampled rows, rich in hits. Any-hit rate of the full collection: about 4.2%.
Sfp inh: blocks B. subtilis Sfp PPTase activity; Q9F4F7; Biochemical Sfp PPTase activity, qHTS; Potency, µM, most hits filed as inhibitors; actives 3.5% (n = 310,000); AID 1490;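 note: the enzyme is Sfp with the accession as filed and its product quenches rhodamine fluorescence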
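Compounds were incubated with enzyme (final 15 nM) for 15 min at room temperature before substrate addition started the reaction. Fluorescence at 525 nm excitation, 598 nm emission was recorded immediately and after 30 minutes.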
PLK1 PBD block: PLK1 (human) polo-box domain binding inhibition. Potency, µM, actives largely listed as inhibitors. AID 720504. P53350. actives 2.8% (n = 360,000). Plk1 PBD binding of FITC phosphopeptide, fluorescence polarization; note: series mostly up to about 57 µM; nearly all actives have a fitted effect of over 65% in size
Target sequence (P53350 whole entry, looked up, the tested form may be a part): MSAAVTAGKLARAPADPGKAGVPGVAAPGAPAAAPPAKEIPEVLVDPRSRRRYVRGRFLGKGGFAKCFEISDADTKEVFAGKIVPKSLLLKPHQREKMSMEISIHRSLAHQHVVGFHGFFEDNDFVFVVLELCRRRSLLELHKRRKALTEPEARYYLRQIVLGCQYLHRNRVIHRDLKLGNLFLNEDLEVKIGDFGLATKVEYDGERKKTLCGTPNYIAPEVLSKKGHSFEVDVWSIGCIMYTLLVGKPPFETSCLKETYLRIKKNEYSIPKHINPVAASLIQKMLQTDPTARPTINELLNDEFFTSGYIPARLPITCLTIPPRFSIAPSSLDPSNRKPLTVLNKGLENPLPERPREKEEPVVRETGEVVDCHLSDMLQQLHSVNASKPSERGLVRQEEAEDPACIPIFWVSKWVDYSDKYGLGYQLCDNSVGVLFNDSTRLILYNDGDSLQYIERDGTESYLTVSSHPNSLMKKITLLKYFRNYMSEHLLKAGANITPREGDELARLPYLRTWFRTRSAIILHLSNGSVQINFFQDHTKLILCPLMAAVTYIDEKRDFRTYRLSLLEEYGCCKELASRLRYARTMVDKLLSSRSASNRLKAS
VDR inhibitor: vitamin D3 receptor (human) inhibition | VDR-SRC2-3 peptide fluorescence polarization, 2 h | Potency, µM, hits mostly inhibitors | P11473 | actives 0.93% (n = 400,000)
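Reagent solutions, kept cold and dark, are dispensed first; compounds are then pinned in at 23 nl, plates briefly spun, and incubated 2 h at ambient temperature. Inhibition of VDR–SRC2-3 peptide binding is read by fluorescence polarization.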
12-LOX inh: ALOX12 (human) lipoxygenase inhibition; P18054; purified 12hLO, xylenol orange hydroperoxide absorbance; Potency, µM (highest dose often 108 µM), hits mostly inhibitors; actives 1.1% (n = 580,000); AID 1671190
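Purified human 12hLO at 150 nM in 25 mM Hepes, 0.01% Triton X-100, pH 7.0, preincubated 15 min at room temperature with compound. Reaction started with 40 uM arachidonic acid, 30 min at room temperature. Hydroperoxide measured by Fe-xylenol orange, 573/405 nm absorbance ratio.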
VDR confirm: inhibits human vitamin D receptor, primary hit validation; VDR-coactivator inhibition assay, qHTS confirmation; AID 602199; actives 89% (n = 840); Potency, µM, most hits filed as inhibitors; shares compounds with VDR inhibitor
VDR FP: blocks human VDR-coactivator binding in fluorescein assay; shares compounds with VDR inhibitor; VDR-coactivator binding, fluorescein fluorescence polarization; Potency, µM (top dose mostly 57.1 µM), actives largely listed as inhibitors; actives 48% (n = 840)
VDR bla: inhibits human VDR in beta-lactamase reporter cells; actives 23% (n = 840); VDR beta-lactamase reporter cells, FRET ratio; cells co-treated with VDR agonist LG190178; shares compounds with VDR inhibitor; AID 602202; Potency, µM (top dose mostly 46.1 µM), most hits filed as inhibitors
VDR viability: counter-screen for vitamin D receptor inhibitors: cytotoxicity | shares compounds with VDR inhibitor | cytotoxicity counter-screen, cell viability, qHTS | Potency, µM (highest dose often 48.3 µM), actives largely listed as cytotoxic | actives 18% (n = 840); note: nearly all actives have a fitted effect of over 75% in size
TbPYK confirm: confirmation of Trypanosoma brucei pyruvate kinase inhibitors. actives 67% (n = 890). shares compounds with PLK1 PBD block. Potency, µM (doses to about 76.9 µM), most hits filed as inhibitors. recombinant TbPYK, Kinase-Glo ATP luminescence. AID 720569; note: nearly all actives have a fitted effect of over 70% in size
TbPYK ADP-Glo: orthogonal confirmation of Trypanosoma brucei pyruvate kinase inhibitors; shares compounds with PLK1 PBD block; actives 62% (n = 890); recombinant TbPYK, ADP-Glo luminescence, 60 min; Potency, µM (doses to about 76.9 µM), most hits filed as inhibitors; note: nearly all actives have a fitted effect of over 75% in size
Large screens that a line does not name were inactive (follow-up assays come after a bar, where shown). Calls come from the whole dose curve; as a rule, active = well fitted curve in the direction sought with a large enough effect; inconclusive = small, poorly fitted or top-dose-only effect, or another doubt; inactive = no such curve, though single readings can be large; an effect the other way counts as inactive or inconclusive.

COC(=O)CC1C(=O)NCCN1C(=S)Nc1cc(C)cc(C)c1 (stereo not given)	none
CN1C(=O)NC(c2cccc([N+](=O)[O-])c2)C2=C1CC(C)(C)CC2=O (stereo not given)	none
CCOc1cc(/C=C2/C(=O)ON=C2C)cc(Br)c1O	VDR inhibitor 56.2µM, 12-LOX inh inconclusive | VDR confirm 9.47 | VDR FP inactive | VDR bla inactive | VDR viability inactive
O=S1(=O)C=C(Sc2nnc(-c3ccccc3)o2)c2ccccc21	Sfp inh 15.8µM, PLK1 PBD block 1.89µM, VDR inhibitor inconclusive (no result: 12-LOX inh) | VDR confirm 2.24 | VDR FP 1.58µM | VDR bla inconclusive | VDR viability 11.9µM | TbPYK confirm 20µM | TbPYK ADP-Glo 22.4µM
Cn1c(=O)c2c(-c3ccccc3)n3c(c2n(C)c1=O)C(c1cc(Cl)ccc1O)Nc1ccccc1-3 (stereo not given)	none (no result: Sfp inh, PLK1 PBD block)
CC1=NOC(=O)/C1=C\c1ccc(-c2ccccc2Br)o1	Sfp inh 56.2µM, PLK1 PBD block 0.423µM, VDR inhibitor 12.6µM, 12-LOX inh 5.62µM | VDR confirm 9.47 | VDR FP inconclusive | VDR bla inconclusive | VDR viability inconclusive | TbPYK confirm inconclusive | TbPYK ADP-Glo inactive
O=C1C=C(c2ccccc2)C(=O)N1Nc1ccccc1	Sfp inh 10µM, PLK1 PBD block 8.44µM, VDR inhibitor inconclusive, 12-LOX inh inconclusive | VDR confirm 5.62 | VDR FP 7.94µM | VDR bla 20.6µM | VDR viability inconclusive | TbPYK confirm 15.8µM | TbPYK ADP-Glo 25.1µM
CCSc1nc2cc(S(=O)(=O)N3CCOCC3)ccc2o1	PLK1 PBD block 3µM, VDR inhibitor 25µM, 12-LOX inh inconclusive (no result: Sfp inh) | VDR confirm 9.5 | VDR FP inconclusive | VDR bla inactive | VDR viability inactive
COCCN(CC(=O)NC1CCCCC1)C(=O)/C=C/C(=O)c1ccc(OC)cc1O	PLK1 PBD block 21.2µM, VDR inhibitor 15.8µM | VDR confirm 9.47 | VDR FP inconclusive | VDR bla 20.6µM | VDR viability inconclusive | TbPYK confirm 7.08µM | TbPYK ADP-Glo 12.6µM
COc1cc(/C=C2\C(=O)ON=C2c2ccccc2)cc(Cl)c1O	PLK1 PBD block inconclusive, VDR inhibitor 44.7µM, 12-LOX inh inconclusive | VDR confirm 5.32 | VDR FP inactive | VDR bla inconclusive | VDR viability inactive
CC1(C)CC(=O)C(C(C2=C(O)CC(C)(C)CC2=O)c2ccc(Br)s2)C(=O)C1 (stereo not given)	Sfp inh 20µM, PLK1 PBD block 1.89µM, VDR inhibitor 10µM, 12-LOX inh 15.8µM | VDR confirm 4.23 | VDR FP 2.82µM | VDR bla inactive | VDR viability inconclusive | TbPYK confirm 14.1µM | TbPYK ADP-Glo 28.2µM
O=[N+]([O-])c1ccccc1-c1ccc(C(=S)N2CCCC2)o1	Sfp inh 7.94µM, PLK1 PBD block 2.67µM, VDR inhibitor 39.8µM, 12-LOX inh 39.8µM | VDR confirm 21.2 | VDR FP inconclusive | VDR bla inactive | VDR viability inactive | TbPYK confirm 17.8µM | TbPYK ADP-Glo 31.6µM
CCC(=O)N(CC)C1=C(O)c2ccccc2C(=O)C1=O	Sfp inh 11.2µM, PLK1 PBD block 23.8µM, VDR inhibitor 79.4µM, 12-LOX inh inconclusive | VDR confirm inconclusive | VDR FP inconclusive | VDR bla inconclusive | VDR viability inconclusive | TbPYK confirm inactive | TbPYK ADP-Glo 25.1µM
CC1(C)CC(=O)C2=C(C1)OC1=C(C(=O)CC(C)(C)C1)C2c1ccc(O)cc1O	Sfp inh 7.94µM, PLK1 PBD block 3.55µM, VDR inhibitor 8.91µM, 12-LOX inh inconclusive | VDR confirm 6.7 | VDR FP inconclusive | VDR bla 16.4µM | VDR viability inconclusive | TbPYK confirm 28.2µM | TbPYK ADP-Glo inconclusive
Clc1ccccc1N1CCN(c2ncnc3c2c(-c2ccccc2)cn3-c2ccccc2)CC1	none (no result: Sfp inh, PLK1 PBD block)
O=[N+]([O-])c1cccc(/C=N/Nc2nnc(-c3ccccc3)c(-c3ccccc3)n2)c1	none
CCOc1cc(/C=C2\C(=O)ON=C2c2ccccc2)cc(Br)c1O	Sfp inh 79.4µM, PLK1 PBD block inconclusive, VDR inhibitor 25.1µM, 12-LOX inh 22.4µM | VDR confirm 3.77 | VDR FP inactive | VDR bla inconclusive | VDR viability inactive
COc1ccc(C(=O)N2CCN(c3nnc4ccccn34)CC2)cc1OC	none (no result: Sfp inh, PLK1 PBD block, VDR inhibitor)
CCNC(=O)c1ccc(-n2nc(C)cc2-c2ccccc2)cc1	PLK1 PBD block inconclusive
CCOC(=O)/C(C#N)=C1/C(=O)N(Cc2ccccc2)c2ccccc21	Sfp inh 45µM, PLK1 PBD block 3.8µM, VDR inhibitor 28µM, 12-LOX inh inconclusive | VDR confirm 3.4 | VDR FP inconclusive | VDR bla inactive | VDR viability inactive
O=C1N=c2ccccc2=C1c1c(O)n(-c2cccc(F)c2)[nH]c1=O	Sfp inh 11.2µM, PLK1 PBD block 5.32µM, VDR inhibitor 70.8µM, 12-LOX inh inconclusive | VDR confirm 5.97 | VDR FP inconclusive | VDR bla inactive | VDR viability inactive | TbPYK confirm 3.55µM | TbPYK ADP-Glo 7.94µM
O=C(COc1ccccc1F)NCc1nc2ccccc2[nH]1	none
CC(CN1CCC(O)CC1)c1ccccc1 (stereo not given)	12-LOX inh inconclusive
CCOc1ccc(/C=C/[N+](=O)[O-])c2ccccc12	Sfp inh 8.9µM, PLK1 PBD block 3.4µM, VDR inhibitor 20µM (no result: 12-LOX inh) | VDR confirm 6.7 | VDR FP inconclusive | VDR bla inconclusive | VDR viability inconclusive
Cc1cccc(C(=O)Oc2csc(=S)n2C(=O)c2cccc(C)c2)c1	Sfp inh 44.7µM, PLK1 PBD block 4.74µM, VDR inhibitor inconclusive, 12-LOX inh inconclusive | VDR confirm 8.91 | VDR FP 2.82µM | VDR bla inactive | VDR viability inactive | TbPYK confirm 1.26µM | TbPYK ADP-Glo 2.51µM

Screening data as filed in PubChem.
